# The supplement of paper PMC6555819
# Legend:
# Experiment in all cases: PBM binding z-score (relative to random genomic background probes); higher = stronger binding; sequences stand for … in GC…GCGATTGACAGCGTAGAATGAAGG
# [1] = tested on: FXR:RXRa (NR concentration 270 nM, RXRa partner concentration 90 nM)
# How it was run: (§1)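 On custom Agilent 4×180K arrays, double-stranded probes with 34-nt variable regions carried direct-repeat seeds, single-nucleotide variants, half-site ablations or random human genomic background. Ligand-free nuclear receptor dimers were applied for 1 h, and binding was read with antibodies against each partner (one per run). Binding z-scores come from regression-normalized fluorescence, with the random background probes as reference.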
# [2] = tested on: LXRa:RXRa (NR concentration 270 nM, RXRa partner concentration 90 nM)
# How it was run: as §1
# [3] = tested on: LXRa homodimer (NR concentration 270 nM)
# How it was run: as §1
# [4] = tested on: LXRb:RXRa (NR concentration 270 nM, RXRa partner concentration 90 nM)
# How it was run: as §1
# [5] = tested on: LXRb homodimer (NR concentration 270 nM)
# How it was run: as §1
# [6] = tested on: PPARa:RXRa (NR concentration 270 nM, RXRa partner concentration 90 nM)
# How it was run: as §1
# [7] = tested on: PPARg:RXRa (NR concentration 180 nM, RXRa partner concentration 90 nM)
# How it was run: as §1
# [8] = tested on: PPARg:RXRa 270nM:90nM, anti-RXR (NR concentration 270 nM, RXRa partner concentration 90 nM)
# How it was run: as §1
# [9] = tested on: PPARg:RXRa 30nM:10nM, anti-RXR (NR concentration 30 nM, RXRa partner concentration 10 nM)
# How it was run: as §1
# [10] = tested on: PPARg:RXRa 90nM:30nM, anti-RXR (NR concentration 90 nM, RXRa partner concentration 30 nM)
# How it was run: as §1
# [11] = tested on: PPARg:RXRa DBDmut IVT, anti-RXR (DBD mutation: RXRa K156A/R161A, NR concentration 270 nM, RXRa partner concentration 90 nM)
# How it was run: as §1
# [12] = tested on: PPARg:RXRa IVT, anti-PPARg (NR concentration 270 nM, RXRa partner concentration 90 nM)
# How it was run: as §1
# [13] = tested on: PPARg DBDmut:RXRa IVT, anti-PPARg (DBD mutation: PPARg1 K132A/R137A, NR concentration 270 nM, RXRa partner concentration 90 nM)
# How it was run: as §1
# [14] = tested on: PPARg DBDmut IVT, anti-PPARg (DBD mutation: PPARg1 K132A/R137A, NR concentration 270 nM)
# How it was run: as §1
# [15] = tested on: PPARg homodimer (NR concentration 180 nM)
# How it was run: as §1
# [16] = tested on: PXR:RXRa (NR concentration 270 nM, RXRa partner concentration 90 nM)
# How it was run: as §1
# [17] = tested on: PXR homodimer (NR concentration 270 nM)
# How it was run: as §1
# [18] = tested on: RARa:RXR (NR concentration 270 nM, RXRa partner concentration 90 nM)
# How it was run: as §1
# [19] = tested on: RARa homodimer (NR concentration 270 nM)
# How it was run: as §1
# [20] = tested on: RARb:RXRa (NR concentration 270 nM, RXRa partner concentration 90 nM)
# How it was run: as §1
Sequence,PBM binding z-score [1],PBM binding z-score [2],PBM binding z-score [3],PBM binding z-score [4],PBM binding z-score [5],PBM binding z-score [6],PBM binding z-score [7],PBM binding z-score [8],PBM binding z-score [9],PBM binding z-score [10],PBM binding z-score [11],PBM binding z-score [12],PBM binding z-score [13],PBM binding z-score [14],PBM binding z-score [15],PBM binding z-score [16],PBM binding z-score [17],PBM binding z-score [18],PBM binding z-score [19],PBM binding z-score [20]
ACAGACAGGAGAGTGAAGGTAACTCAGCTGGACG,0.399,-0.127,-0.128,0.0952,0.885,0.0627,0.928,0.616,0.213,0.343,-0.0669,0.0769,0.725,0.294,0.433,0.0985,0.114,0.228,0.297,0.198
GCATATAGGTAATACTAGGTGAAAGTCCGATTGT,0.715,2.49,0.179,0.49,-0.275,2.06,2.22,2.48,1.09,2.43,4.82,4.2,0.862,0.925,0.614,0.155,0.151,1.1,0.695,0.113
CCAACTAGGTCACAGAGGTCAAAGTCCGTGCGTA,7.03,6.68,7.62,6.53,2.14,6.53,9.3,7.99,5.85,7.48,8.13,8.5,1.22,2.03,5.09,6.64,11.9,7.08,2.03,5.31
TCGAGTACGTTAGGGGCATTCAGAATGGCGTCGA,-0.212,-0.0926,-0.859,0.0159,-1.01,0.403,0.0548,0.205,0.448,0.552,0.475,-0.595,-1.29,-1.15,-0.704,1.69,5.78,-0.118,-0.866,0.723
CAAACTAGGTCACGAAAGGTCATAGTCGAATGAC,7.43,7.78,7.34,6.95,2.21,6.37,10.5,8.43,7.64,8.8,8.9,9.17,2.98,2.98,6.62,6.74,2.77,7.32,3.5,5.58
GCGACTGGGGCAAAGCAGGTTACGATAAGGTTGG,0.296,-0.117,-0.718,0.363,-0.982,1.47,1.32,1.43,-0.188,0.405,4.13,3.73,-0.523,-0.59,0.215,0.285,-0.433,0.352,-0.129,0.879
GCTTGTAGATCGAGGTTAAGAAAGACTAAGCTAA,0.262,1.09,-0.228,0.65,-0.682,1.68,-0.0308,0.648,-0.204,0.479,0.155,0.569,-0.125,0.233,0.235,0.519,-0.12,1.03,0.293,0.634
CGAACTAGGTCAGAACAGGACAGTGTAGGATGAT,1.59,0.807,-0.126,0.58,-0.539,3.33,5.09,4.48,1.85,3.29,7.44,7.53,3.18,2.19,1.06,0.998,0.228,0.95,0.229,3.07
ATCTCTAGGTAACAAGTTCAGTGCAAGAGAGGAC,0.558,0.749,0.739,0.611,0.89,1.5,1.32,1.86,0.692,1.45,3.44,2.92,1.24,1.13,1.36,1.87,2.67,0.985,1.05,1.69
CATACAGGGTCAGCTAGGCCAGTGTAGGGACGGC,4.16,2.82,-0.158,1.81,0.182,4.09,2.96,2.97,0.501,2.32,1.02,2.44,0.598,0.349,1.32,1.78,-0.247,3.02,-0.155,3.98
ATCGAAAGGTCGACGAGATGAGTATACACCGTTT,3.66,2.9,0.0102,2.41,0.483,4.04,2.7,2.66,1.14,1.85,0.534,1.36,1.43,1.08,1.2,2.24,0.2,2.77,0.514,3.79
CCTTACGTGTCAAGGTTATAGCACGGGTGGTACG,0.976,0.929,0.288,0.638,0.609,1.36,0.992,0.8,0.3,0.364,0.564,0.962,-0.292,0.0662,0.942,0.998,0.776,1.16,1.18,1.57
ATATGTAGGTAAGCTGGGGTCATTCAGACTAGGC,4.33,4.31,1.73,4.3,1.58,4.98,4.31,4.65,2,3.77,6.08,5.46,1.69,1.13,1.48,6.07,3.4,5.45,0.719,2.67
CGTCAAGGTTCAACTAAGGTAACGTAAAGCACGC,5.26,4.66,1.12,2.96,0.335,4.18,2.49,2.73,0.464,1.82,-0.0468,0.857,-0.137,-0.827,1.13,3.96,0.241,3.05,0.652,3.14
TCGAGTAGGTTAGTGGCATTCAGAATGGCGTCGA,-0.429,-0.347,-0.383,-0.122,-1.05,0.197,-0.294,0.534,0.972,0.858,2.03,1.11,-1.08,-0.671,0.509,-0.288,-0.134,-0.0955,-0.37,0.0922
GCTGTTAGTTGAAAGGGCAACCGAATGATTCTCG,0.495,0.93,-0.0723,0.717,0.0485,2.12,1.42,2.9,0.9,2.33,0.247,0.541,0.463,0.0066,1.39,0.665,0.0448,1.48,0.147,2.08
ATCGAAAGGTCGGGAGGTGAGTATACAGAAAGGC,2.88,2.4,0.589,2.36,0.968,3.64,2.22,2.42,0.864,1.44,0.224,1.47,2.2,1.16,1.74,2.12,0.567,2.81,1.38,3.48
CAAACTAGCTCACGAAAGGTCAAAGTCGAATGAC,4.81,5.42,5.5,5.58,2.21,5.38,2.42,4.26,1.46,3.03,0.734,2.28,0.536,0.187,3.91,5.52,1.75,6.04,2.13,4.4
